In PubChem BioAssay AID1159580 (chemical genetic matrix, 2015):
Out of some 5,500 compounds screened, about 2,000 (36%) were called active. Another 18% or so got no clear call; they are omitted. Rule as the data show it: active = normalized growth mostly below about 0.91 (no sharp cut-off); inconclusive = no clear call, values can overlap the other calls; inactive = mostly above about 0.92. This is one part of the list.

Assay: chemical genetic growth profiling, strain panel (AID 1159580);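 also: tested at 20 µM; growth read once vehicle control cultures reached saturation at 30 °C; 1 = growth at the plate median or of vehicle wells; lower values mean less growth of the strain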
Conditions: growth OD
[1] = S. cerevisiae deletion strains, locus YAL013W, strain DEP1, hits give low values
[2] = S. cerevisiae deletion strains, locus YBR229C, strain ROT2, hits give low values
[3] = S. cerevisiae deletion strains, locus YCL061C, strain MRC1, hits give low values
[4] = S. cerevisiae deletion strains, locus YDL101C, strain DUN1, hits give low values
[5] = S. cerevisiae deletion strains, locus YDR150W, strain NUM1, hits give low values
[6] = S. cerevisiae deletion strains, locus YEL061C, strain CIN8, hits give low values
[7] = S. cerevisiae deletion strains, locus YGR078C, strain PAC10, hits give low values
[8] = S. cerevisiae deletion strains, locus YHR030C, strain SLT2, hits give low values
[9] = S. cerevisiae deletion strains, locus YHR087W, strain rtc3, hits give low values
[10] = S. cerevisiae deletion strains, locus YJR043C, strain POL32, hits give low values
[11] = S. cerevisiae deletion strains, locus YJR075W, strain HOC1, hits give low values
[12] = S. cerevisiae deletion strains, locus YLR039C, strain RIC1, hits give low values
[13] = S. cerevisiae deletion strains, locus YLR058C, strain SHM2 (second series), hits give low values
[14] = S. cerevisiae deletion strains, locus YLR085C, strain ARP6, hits give low values
[15] = S. cerevisiae deletion strains, locus YLR262C, strain YPT6, hits give low values
[16] = S. cerevisiae deletion strains, locus YML094W, strain GIM5, hits give low values
[17] = S. cerevisiae deletion strains, locus YMR219W, strain ESC1, hits give low values
[18] = S. cerevisiae deletion strains, locus YMR263W, strain SAP30, hits give low values
[19] = S. cerevisiae deletion strains, locus YMR307W, strain GAS1, hits give low values
[20] = S. cerevisiae deletion strains, locus YNL153C, strain GIM3, hits give low values
[21] = S. cerevisiae deletion strains, locus YNL298W, strain CLA4 (second series), hits give low values
[22] = S. cerevisiae deletion strains, locus YNL322C, strain KRE1, hits give low values
[23] = S. cerevisiae deletion strains, locus YNR030W, strain Alg12, hits give low values
[24] = S. cerevisiae deletion strains, locus YPL055C, strain LGE1, hits give low values
[25] = S. cerevisiae deletion strains, locus YPL241C, strain CIN2, hits give low values
[26] = S. cerevisiae deletion strains, locus YPR135W, strain CTF4, hits give low values
[27] = S. cerevisiae strains, strain wild type, hits give low values
[28] = S. cerevisiae deletion strains, locus YHR079C, strain IRE1, hits give low values
[29] = S. cerevisiae deletion strains, locus YJL095W, strain BCK1, hits give low values
[30] = S. cerevisiae deletion strains, locus YJR066W, strain TOR1, hits give low values
[31] = S. cerevisiae deletion strains, locus YLR113W, strain HOG1, hits give low values
[32] = S. cerevisiae deletion strains, locus YNL183C, strain NPR1, hits give low values
[33] = S. cerevisiae deletion strains, locus YOR231W, strain MKK1, hits give low values
[34] = S. cerevisiae deletion strains, locus YPL256C, strain CLN2, hits give low values

Measured: normalized growth

Cc1cc(=O)n2[nH]cc(C#N)c2n1
inactive: [1] 1 | [2] 1 | [3] 1.02 | [4] 1.01 | [5] 1.04 | [6] 0.999 | [7] 1.01 | [8] 1.09 | [9] 1.01 | [10] 1.02 | [11] 0.995 | S. cerevisiae deletion strains, locus YKL190W, strain CNB1, hits give low values 0.981 | [12] 1.01 | [13] 1 | [14] 1 | [15] 1.04 | [16] 0.995 | [17] 0.994 | [18] 1.04 | [19] 0.968 | [20] 1.02 | [21] 1.01 | [22] 1 | [23] 1.01 | [24] 1.06 | [25] 0.99 | [26] 1.09 | [27] 0.993

CSC(=CC(=O)c1ccc(Cl)cc1)SC
inactive: [5] 0.888
active: [1] 0.884 | [2] 0.867 | [3] 0.848 | [4] 0.836 | S. cerevisiae deletion strains, locus YDL134C, strain PPH21, hits give low values 0.747 | [6] 0.74 | [7] 0.872 | S. cerevisiae deletion strains, locus YGR229C, strain SMI1, hits give low values 0.884 | [8] 0.218 | [9] 0.829 | S. cerevisiae deletion strains, locus YJL187C, strain SWE1, hits give low values 0.869 | [10] 0.874 | [11] 0.828 | [12] 0.421 | [13] 0.836 | [14] 0.394 | [15] 0.431 | [16] 0.79 | [17] 0.889 | [18] 0.874 | [19] 0.286 | S. cerevisiae deletion strains, locus YNL128W, strain TEP1, hits give low values 0.888 | [20] 0.879 | [21] 0.645 | [22] 0.895 | [23] 0.765 | [24] 0.771 | [25] 0.685 | [26] 0.352 | [27] 0.811

COC1=C(O)C(=O)c2c(cc3oc(C(C)=O)c(O)c3c2O)C1=O
inactive: [8] 0.986 | [28] 1.01 | [29] 1.03 | [30] 0.957 | [31] 1.04 | [32] 0.973 | [33] 0.999 | [34] 0.973

Cc1csc(NC(=O)Nc2ccc(C(F)(F)F)cc2)c1Cl
inactive: S. cerevisiae deletion strains, locus YAR019C, strain CDC15, hits give low values 0.958 | S. cerevisiae deletion strains, locus YBL105C, strain PKC1, hits give low values 0.96 | S. cerevisiae deletion strains, locus YBR135W, strain CKS1, hits give low values 0.948 | S. cerevisiae deletion strains, locus YBR136W, strain MEC1, hits give low values 0.957 | S. cerevisiae deletion strains, locus YBR160W, strain CDC28, hits give low values 0.943 | S. cerevisiae deletion strains, locus YDL017W, strain CDC7, hits give low values 0.954 | S. cerevisiae deletion strains, locus YDL028C, strain MPS1, hits give low values 0.962 | [4] 0.988 | S. cerevisiae deletion strains, locus YDL108W, strain KIN28, hits give low values 0.948 | S. cerevisiae deletion strains, locus YDL132W, strain cdc53, hits give low values 0.969 | S. cerevisiae deletion strains, locus YDL214C, strain PRR2, hits give low values 0.836 | S. cerevisiae deletion strains, locus YDR052C, strain DBF4, hits give low values 0.961 | S. cerevisiae deletion strains, locus YDR054C, strain cdc34, hits give low values 0.949 | S. cerevisiae deletion strains, locus YDR226W, strain ADK1, hits give low values 0.96 | S. cerevisiae deletion strains, locus YDR477W, strain SNF1, hits give low values 0.905 | S. cerevisiae deletion strains, locus YER123W, strain YCK3, hits give low values 0.802 | S. cerevisiae deletion strains, locus YER133W, strain GLC7, hits give low values 0.897 | S. cerevisiae deletion strains, locus YFL009W, strain cdc4, hits give low values 0.951 | S. cerevisiae deletion strains, locus YFL029C, strain CAK1, hits give low values 0.946 | S. cerevisiae deletion strains, locus YFR003C, strain YPI1, hits give low values 0.957 | S. cerevisiae deletion strains, locus YFR019W, strain FAB1, hits give low values 0.884 | S. cerevisiae deletion strains, locus YFR028C, strain CDC14, hits give low values 0.945 | S. cerevisiae deletion strains, locus YGR040W, strain KSS1, hits give low values 0.892 | S. cerevisiae deletion strains, locus YGR052W, strain FMP48, hits give low values 0.884 | S. cerevisiae deletion strains, locus YGR092W, strain DBF2, hits give low values 0.861 | [8] 0.858 | [28] 0.815 | S. cerevisiae deletion strains, locus YHR082C, strain KSP1, hits give low values 0.873 | S. cerevisiae deletion strains, locus YHR205W, strain SCH9, hits give low values 0.78 | S. cerevisiae deletion strains, locus YIL147C, strain SLN1, hits give low values 0.958 | [29] 0.832 | S. cerevisiae deletion strains, locus YJL128C, strain PBS2, hits give low values 0.891 | S. cerevisiae deletion strains, locus YJL157C, strain FAR1, hits give low values 0.849 | S. cerevisiae deletion strains, locus YJR016C, strain ILV3, hits give low values 0.95 | S. cerevisiae deletion strains, locus YJR066W, strain TOR1 (second series), hits give low values 0.854 | [30] 0.92 | S. cerevisiae deletion strains, locus YKL048C, strain ELM1, hits give low values 0.892 | S. cerevisiae deletion strains, locus YKL067W, strain YNK1, hits give low values 0.831 | S. cerevisiae deletion strains, locus YKL101W, strain HSL1, hits give low values 0.831 | S. cerevisiae deletion strains, locus YKL193C, strain SDS22, hits give low values 0.951 | S. cerevisiae deletion strains, locus YKL203C, strain TOR2, hits give low values 0.957 | S. cerevisiae deletion strains, locus YLR133W, strain CKI1, hits give low values 0.823 | S. cerevisiae deletion strains, locus YLR403W, strain SFP1, hits give low values 0.871 | S. cerevisiae deletion strains, locus YML070W, strain DAK1, hits give low values 0.802 | S. cerevisiae deletion strains, locus YMR001C, strain CDC5, hits give low values 0.954 | S. cerevisiae deletion strains, locus YMR205C, strain PFK2 (second series), hits give low values 0.833 | S. cerevisiae deletion strains, locus YMR277W, strain FCP1, hits give low values 0.966 | S. cerevisiae deletion strains, locus YNL006W, strain LST8, hits give low values 0.968 | S. cerevisiae deletion strains, locus YNL020C, strain ARK1, hits give low values 0.823 | S. cerevisiae deletion strains, locus YNL161W, strain CBK1, hits give low values 0.957 | [32] 0.829 | S. cerevisiae deletion strains, locus YNL207W, strain RIO2, hits give low values 0.945 | S. cerevisiae deletion strains, locus YNL222W, strain SSU72, hits give low values 0.95 | S. cerevisiae deletion strains, locus YNL307C, strain MCK1 (second series), hits give low values 0.84 | S. cerevisiae deletion strains, locus YOL078W, strain AVO1, hits give low values 0.946 | S. cerevisiae deletion strains, locus YOL136C, strain PFK27, hits give low values 0.801 | S. cerevisiae deletion strains, locus YOR061W, strain CKA2, hits give low values 0.842 | S. cerevisiae deletion strains, locus YOR119C, strain RIO1, hits give low values 0.942 | [33] 0.762 | S. cerevisiae deletion strains, locus YOR329C, strain SCD5, hits give low values 0.962 | S. cerevisiae deletion strains, locus YPL031C, strain PHO85, hits give low values 0.892 | S. cerevisiae deletion strains, locus YPL153C, strain RAD53, hits give low values 0.88 | S. cerevisiae deletion strains, locus YPL204W, strain HRR25, hits give low values 0.868 | S. cerevisiae deletion strains, locus YPL209C, strain IPL1, hits give low values 0.946 | S. cerevisiae deletion strains, locus YPR025C, strain CCL1, hits give low values 0.966 | S. cerevisiae deletion strains, locus YPR106W, strain ISR1, hits give low values 0.932 | S. cerevisiae deletion strains, locus YPR111W, strain DBF20, hits give low values 0.927 | S. cerevisiae deletion strains, strain NNK1, hits give low values 0.93 | S. cerevisiae deletion strains, strain TSCII, hits give low values 0.945
active: [31] 0.675 | [34] 0.724
